Results on 40 compounds are retold here after PubChem BioAssay (NCATS).

Activity calls are given as the source filed them. Calls follow the shape of the dose curve; as a rule, active = well fitted curve in the direction sought with a large enough effect; inconclusive = small, poorly fitted or top-dose-only effect, or another doubt; inactive = no such curve, though single readings can be large or run the other way.

The assay is described as follows: qHTS for compounds that reverse cellular toxicity of Amyloid beta (A-beta) peptide in yeast: LOPAC Validation Assay (AID 720559). The settings on record: yeast expressing A-beta; Potency: rescue of growth toxicity; series mostly up to 46.1 µM; growth rescue, positive = activation: at the top concentration. The source says: The A-beta peptide is produced by the processing of the amyloid precursor protein (APP) by two proteases, beta and gamma secretases. […] A-beta42 is regarded as the most amyloidogenic form due to its hydrophobicity; however, precisely how A-beta42 induces neurotoxicity is unclear. To understand further this biology and its potential therapeutic implications for human neurodegenerative disease, a quantitative high-throughput screen for compounds that reverse the cellular toxicity of the A-beta peptide was developed.
A yeast based screen was used because it recapitulates the salient feature of protein mis-folding disorder accurately. This cell-based phenotypic screen provides a significant, unbiased advantage by letting the compounds and models inform us which proteins or pathways are most relevant. The ideal chemical candidates would therefore have activity in both our primary yeast and secondary neuronal toxicity assays, as well as in mouse models. They will be valuable tools for dissecting diverse protein homeostasis pathologies and could potentially become the focus for future pre-clinical development. For this […] assay, inhibition of A-beta rescues the toxic effect in the yeast cell, resulting in increase of signals.
NIH Chemical Genomics Center [NCGC]
NIH Molecular Libraries Probe Centers Network [MLPCN]
Assay Submitter (PI): Susan Lindquist, Whitehead Institute, Massachusetts Institute of Technology
[1] Vassar R,et al (1999). Beta-secretase cleavage of Alzheimer's amyloid precursor protein by the transmembrane aspartic protease BACE. Science. 286: 735-741.
[2] Yan R, et al (1999). Membrane-anchored aspartyl protease with Alzheimer's disease beta-secretase activity. Nature.
Two and a half microliter / well of yeast growth medium were dispensed in a 1536 assay plate. Compounds were pinned using the Kalypsys robotic system followed by addition of 2.5 uL / well yeast solution. The assay plates were incubated at 30 C. After 48 hr, the absorbance signal at 600 nm was obtained using the PerkinElmer ViewLux plate reader to assess yeast growth. The data was normalized to the positive control of an equimolar mixture of ferric chloride (FeCl3) and clioquinol and to the negative control DMSO.
As to `CN1CCc2cc(O)c(O)cc2C(c2ccccc2)C1` (stereo not given), the “growth rescue, positive = activation” value is -4.04% (inactive). Still for that read-out and setting: the figure for `C[N+](C)(CCCCCC[N+](C)(C)CCCN1C(=O)c2cccc3cccc(c23)C1=O)CCCN1C(=O)c2cccc3cccc(c23)C1=O` is -4.3% (inactive); for `CC(=O)/C=C1\C(=O)N(C)c2ccccc21` it is -62.1% (inactive). In the case of `N.N.O=C(O)C1(C(=O)O)CCC1.[Pt]`, the “growth rescue, positive = activation” value was 1.65% (inactive). Same read-out and setting: the figure for `CN1CCc2cc(NC(=O)Nc3cccnc3)ccc21` is -2.38% (inactive). On the same count and under the same terms, the figure for `CCCCCCCCc1ccc(-c2ccc(C(=O)O)cc2)cc1` is -2.08% (inactive); for `O=[N+]([O-])c1ccc2c(c1)S(=O)(=O)C=C2` it is -50.8% (inactive). Same read-out and setting: next, `Cc1cc(NC(=O)Nc2ccc3c(ccn3C)c2)sn1`: -5.41% (inactive); `NCCCCCCCCCCN`: -3.8% (inactive); `NCCNC(=O)c1ncsc1-c1cccc(F)c1`: 0.485% (inactive). With `O=C(O)c1cc([N+](=O)[O-])ccc1NCCCc1ccccc1`, the “growth rescue, positive = activation” value is -0.395% (inactive).

As to `C#CCN1C(C)=C(C(=O)OC)C(c2cccc([N+](=O)[O-])c2)C(C(=O)OCC)=C1C` (stereo not given), the “growth rescue, positive = activation” value is -2.4% (inactive).

Regarding `O=C(O)c1cc(=O)c2c(Cl)cc(Cl)cc2[nH]1`, the “growth rescue, positive = activation” value was -2.89% (inactive).

For the compound `N=c1ccn2c(n1)O[C@H]1[C@H](O)[C@@H](CO)O[C@H]12`, the “growth rescue, positive = activation” value is -4.54% (inactive). On to `CNC(=O)[C@H]1O[C@@H](n2cnc3c(NCc4cccc(I)c4)ncnc32)[C@H](O)[C@@H]1O`, for which the “growth rescue, positive = activation” value is -1.32% (inactive). On to `COc1ccc(/C=C/C(=O)Nc2ccccc2C(=O)O)cc1OC`, for which the “growth rescue, positive = activation” value is -7.87% (inactive).

Regarding `CC(C)CC(NP(=O)(O)O[C@@H]1O[C@@H](C)[C@H](O)[C@@H](O)[C@H]1O)C(=O)NC(Cc1c[nH]c2ccccc12)C(=O)O` (stereo not given in full), the “growth rescue, positive = activation” value was 0.512% (inactive).

Consider `Cc1cc2c(cc1Cl)N(C(=O)Nc1ccc(Oc3cccnc3C)nc1)CC2`, for which the “growth rescue, positive = activation” value was 7.64% (inactive). On to `NC[C@@H]1O[C@H](C23CC4CC(CC(C4)C2)C3)Cc2c1ccc(O)c2O`, for which the “growth rescue, positive = activation” value is -2.71% (inactive). With `O=C(O)CC1CCCc2ccccc2C1O` (stereo not given), the “growth rescue, positive = activation” value is 1.92% (inactive). Turning to `O=C1O/C(=C/Br)CCC1c1cccc2ccccc12` (stereo not given), the “growth rescue, positive = activation” value was -30.5% (inactive). Same read-out and setting: the figure for `CN1C2CCC1CC(OC(=O)C(O)c1ccccc1)C2` (stereo not given) is -1.72% (inactive); for `OCC1O[C@H]([S-])[C@H](O)[C@@H](O)[C@@H]1O.[Au+]` (stereo not given in full) it is 3.82% (inactive).

For the compound `NCCSSCCN`, the “growth rescue, positive = activation” value is 1.57% (inactive). The same measure, in the same setting: the figure for `O=P(O)(O)C(Cl)(Cl)P(=O)(O)O` is -3.88% (inactive). `CNc1ncnc2c1ncn2[C@@H]1O[C@H](CO)[C@@H](O)[C@H]1O`: the “growth rescue, positive = activation” value was 2.79% (inactive). On to `NCCCS(=O)(=O)O`, for which the “growth rescue, positive = activation” value is -3.46% (inactive). On the same count and under the same terms, the figure for `COc1ccccc1N1CCN(CCN(C(=O)c2ccc(I)cc2)c2ccccn2)CC1` is -4.83% (inactive); for `N#C/C(=C\c1c[nH]c2ccccc12)C(=O)c1ccc(O)c(O)c1` it is 0.0854% (inactive). The same measure, in the same setting: the figure for `CC(COc1ccc(/C=C/c2ccccc2)cc1)[N+](C)(C)C` (stereo not given) is -25% (inactive); for `O=C(Nc1cccc(C(=O)Nc2ccc(S(=O)(=O)O)c3cc(S(=O)(=O)O)cc(S(=O)(=O)O)c23)c1)Nc1cccc(C(=O)Nc2ccc(S(=O)(=O)O)c3cc(S(=O)(=O)O)cc(S(=O)(=O)O)c23)c1` it is -9.07% (inactive). Regarding `O=C1C(SCCO)=C(SCCO)C(=O)c2ccccc21`, the “growth rescue, positive = activation” value is -7.86% (inactive). Turning to `O=C(O)[C@@H]1C[C@@H](C(=O)O)N1`, the “growth rescue, positive = activation” value was -9.62% (inactive).

With `COC1=C(OC)C(=O)c2ccccc2C1=O`, the “growth rescue, positive = activation” value was -52.1% (inactive). Same read-out and setting: next, `Cc1nc2sccn2c(=O)c1CCN1CCC(=C(c2ccccc2)c2ccc(F)cc2)CC1`: -4.31% (inactive); `CSc1nc(N)c2ncn([C@@H]3O[C@H](COP(=O)(O)OP(=O)(O)OP(=O)(O)O)[C@@H](O)[C@H]3O)c2n1`: 16.1% (inactive). The same measure, in the same setting: the figure for `CN(C)c1ccc(/C=C2\C(=O)Nc3ccccc32)cc1` is -23.8% (inactive). Regarding `CCC1C(=O)OCC1Cc1cncn1C` (stereo not given), the Potency result was “inactive”.

In the case of `CC(=O)SCC[N+](C)(C)C`, the “growth rescue, positive = activation” value is -2.58% (inactive). Still for that read-out and setting: next, `COc1cc(C(O)CO)ccc1OS(=O)(=O)O` (stereo not given): 0.452% (inactive).
